Most compounds without a hit are left out; they make up all but 1.1% or so of the library.
VACV mCherry inh: inhibitors of vaccinia virus infection (mCherry reporter signal) | Vaccinia virus mCherry reporter infection, fluorescence | Potency, µM (series often up to 36.5 µM), without a hit: at the top dose activity change, negative = inhibition, usual class: inhibitors | 0.63% of 310,000 active | AID 720579; calls by dose curve; tested in A549 cells; note: nearly all actives have a fitted effect of over 35% in size
AmpC inh no detg: inhibitors of E. coli AmpC beta-lactamase without detergent | P00811 | AmpC nitrocefin hydrolysis, absorbance 480 nm, 0.0001% Triton | Potency, µM (top dose mostly 57.1 µM), for the others: at the top dose activity change, negative = inhibition, actives largely listed as inhibitors | 0.52% of 330,000 active;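 note: plate controls were no compound for no effect and no enzyme for full effect; nearly all actives have a fitted effect of over 20% in size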
Target sequence (P00811 whole entry, looked up): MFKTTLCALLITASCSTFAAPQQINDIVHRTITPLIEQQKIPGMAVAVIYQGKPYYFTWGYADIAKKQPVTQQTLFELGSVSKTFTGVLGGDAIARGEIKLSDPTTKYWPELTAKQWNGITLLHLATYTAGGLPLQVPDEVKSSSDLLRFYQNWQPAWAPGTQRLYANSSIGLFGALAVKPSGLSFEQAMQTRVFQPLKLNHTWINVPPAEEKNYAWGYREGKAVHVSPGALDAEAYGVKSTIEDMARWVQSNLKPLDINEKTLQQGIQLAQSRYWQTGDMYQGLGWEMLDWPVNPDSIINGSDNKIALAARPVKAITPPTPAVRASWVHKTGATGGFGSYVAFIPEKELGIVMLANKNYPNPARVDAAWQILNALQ
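20 mM phosphate pH 7.0 + 0.01% (detergent screen) or 0.0001% Triton X-100; 5.3 nM AmpC reagent; cpd preinc 15 min RT; nitrocefin (800 uM stock) to start; A480 q20 s × 4 min; Activity was normalised to no-enzyme and no-compound control wells.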
AmpC inh detg: AmpC beta-lactamase inhibition with detergent present | P00811 | AmpC hydrolysis of nitrocefin, absorbance 480 nm, 0.01% Triton | Potency, µM (top dose mostly 114 µM), inactives show top-dose activity change, negative = inhibition, hits mostly inhibitors | 0.041% of 370,000 active | AID 485294;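 note: 0% = no-compound wells and -100% = no-enzyme wells; nearly all actives have a fitted effect of over 25% in size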
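20 mM phosphate pH 7.0 + 0.01% (detergent screen) or 0.0001% Triton X-100; 5.3 nM AmpC reagent; cpd preinc 15 min RT; nitrocefin (800 uM stock) to start; A480 q20 s × 4 min; Activity was normalised to no-enzyme and no-compound control wells.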
VACV Venus inh: vaccinia inhibition (Venus reporter) | 0.46% of 330,000 active | Vaccinia virus Venus reporter expression, fluorescence | Potency, µM (top dose mostly 36.5 µM), for inactives: top-dose activity change, negative = inhibition, actives largely listed as inhibitors; calls by dose curve; tested in A549 cells; note: nearly all actives have a fitted effect of over 30% in size
Numbers without * were called inactive; i = inactive; ? = inconclusive; nt = no result given; + = active, no number; [ ] = remark or other dose. Unless noted, calls come from the whole dose curve; as a rule, active = well fitted curve in the direction sought with a large enough effect; inconclusive = small, poorly fitted or top-dose-only effect, or another doubt; inactive = no such curve, though single readings can be large; an effect the other way counts as inactive or inconclusive. Unless noted, % is set by controls: 0 for no effect and ±100 for the full control effect; potency is the fitted concentration of half-maximal effect.

SMILES	VACV mCherry inh	AmpC inh no detg	AmpC inh detg	VACV Venus inh
COc1cc(Br)cc(/C=N/NC(=O)Cc2ccc(C(F)(F)F)cc2[N+](=O)[O-])c1O	20µM*	-21.6%	-2.5%	12.6µM*
COc1ccccc1C1CN(CC(=O)N2CCC(N3CCOCC3)CC2)Cc2ccccc2O1 (stereo unspecified)	-3.5%	nt	nt	-2.7%
CCn1c2ccccc2c2cc(NC(=O)COC(=O)c3ccc(O)cc3)ccc21	11.2µM*	?	-3.7%	?
O=C(c1ccco1)N1CCN(/C(=N/S(=O)(=O)c2cccs2)c2ccccc2Cl)CC1	nt	7.08µM*	6.1%	-12.1%
CCOc1ccc(N2CC(NC(=O)c3cccc4ccccc34)CC2=O)cc1 (stereo unspecified)	?	31.6µM*	?	-6.0%
N=C(N)N=Nc1c(O)[nH]c2ccc(Br)cc12	-13.3%	-17.7%	-3.9%	-14.8%
CC1CCC(C)(NS(=O)(=O)OCC(Cl)(Cl)Cl)CC1 (stereo unspecified)	i	-37.7%	?	-22.8%
CN(Cc1cc(Cl)cc(Cl)c1)CC(C(=O)c1ccccc1)c1ccccc1 (stereo unspecified)	-18.3%	nt	nt	-17.6%
Cc1ccccc1OCCNc1cc(N2CCN(CCO)CC2)ccc1[N+](=O)[O-]	?	109.0%	-13.5%	?
Clc1ccc(-c2nnc(CSc3nnc(-c4cccs4)o3)o2)cc1	nt	-15.9%	-6.3%	-13.3%
O=C(NC1CCCC1)c1cn(C2CCCN(Cc3ccc4c(c3)OCCO4)C2)nn1 (stereo unspecified)	1.0%	nt	nt	2.2%
Cc1ccc(NC(=O)c2cccc(NC(=O)/C=C/c3ccco3)c2)cc1C	i	-55.5%	?	-24.8%
Cc1cc(C)c2c(c1)/C(=N/Nc1ccc(S(N)(=O)=O)cc1[N+](=O)[O-])CCC2	nt	-25.7%	-4.5%	nt
O=C(Nc1nnc(-c2ccc3c(c2)CCCC3)o1)c1ccc(Cl)cc1Cl	-29.3%	35.5µM*	?	-10.0%
Cc1ccc(O)c(-c2[nH]ncc2C(=O)c2ccc(Br)cc2)c1	nt	5.01µM*	-0.7%	nt
C=C1CC2(CC(c3ccccc3)OC(c3ccccc3)C2)OC1=O (stereo unspecified)	11.2µM*	nt	nt	?
COc1ccc(C(=O)Nc2cccc(/C(C)=N\NC(=O)c3ccoc3C)c2)cc1OC	-23.7%	3.2%	0.7%	-4.5%
C#CCOCCOCCOCCNc1nc(N2CCN(C(=O)CCCCCCCCCCNC(=O)Cn3cc(CCCCCN)nn3)CC2)nc(N2CCN(C(=O)CCCCCCCCCCNC(=O)[C@@H]([C@H](C)O)n3cc(C)nn3)CC2)n1	?	297.4%	-0.5%	10µM*
O=C(N=Nc1c(O)[nH]c2ccccc12)c1cc(NS(=O)(=O)c2cccs2)cc(NS(=O)(=O)c2cccs2)c1	-2.5%	15.8µM*	2.6%	-10.8%
CCOC(=O)N1CCN(c2c(F)cc3[nH]c(=S)[nH]c3c2Br)CC1	nt	28.2µM*	-1.0%	nt
CN1CCN(c2ccc(NC(=O)c3ccc(-c4ccc(Cl)cc4)o3)cc2)CC1	?	184.8%	-2.9%	11.2µM*
CCOc1cccc2cc(-c3csc(NC(=O)CCC(=O)NCCN4CCCCC4C)n3)c(=O)oc12 (stereo unspecified)	11.2µM*	-43.7%	9.3%	?
COc1ccccc1CN(C)CC(=O)c1c(C)[nH]c2ccccc12	-14.0%	nt	nt	-16.9%
CC1CN(Cc2cccn2-c2cccnc2)Cc2cc(Cl)ccc2O1 (stereo unspecified)	-10.4%	nt	nt	1.9%
CCCSc1nc2c(cnn2-c2ccc(C)cc2)c(=O)[nH]1	?	-27.7%	-11.2%	28.2µM*
SMILES	VACV mCherry inh	AmpC inh no detg	AmpC inh detg	VACV Venus inh
COc1cc2c(cc1OC)C13CCN4CC5=CCOC6CC(=O)N2C1C6C5CC43 (stereo unspecified) (tested in a mixture with another compound)	-5.0%	-18.6%	-1.0%	+
COCC(=O)Nc1cc(C(=O)N2CC3(C)CC2CC(C)(C)C3)c2c(c1)nc(-c1ccncc1)n2C (stereo unspecified)	-13.5%	nt	nt	-6.4%
Cc1ccc(O)c(-c2[nH]ncc2C(=O)c2ccc(Cl)cc2)c1	?	-28.5%	1.0%	-26.1%
CN(C)S(=O)(=O)c1ccc(C(=O)OCn2nnc3ccccc3c2=O)cc1	-13.6%	10µM*	1.5%	-5.5%
CN1CCN(c2ccc([N+](=O)[O-])c(NCc3ccco3)c2)CC1	i	?	-0.3%	-13.4%
N=c1ncn(C2OC(CO)C(O)C2O)c2nc(Br)[nH]c12 (stereo unspecified)	-20.1%	nt	nt	-19.1%
CC(C)C[C@@H](CN=[N+]=[N-])N1CCN(CCc2ccccc2)CCC1=O	i	nt	nt	-18.0%
C=C1C=C(C(F)F)n2ncc(C(=O)N3CCN(c4ccccc4)CC3)c2N1	?	nt	nt	-25.1%
O=C(Nc1nnc(-c2ccc3c(c2)CCCC3)o1)c1c(F)cccc1F	-7.4%	-33.7%	-0.6%	-7.0%
CCCc1ccc(/C=C2\C(=O)c3ccccc3C(O)=C2C(=O)OCC)cc1	nt	17.8µM*	?	nt
Cc1cc(C)c2c(=N)c3ccccc3n(CCCCCCCCn3c4ccccc4c(=N)c4c(C)cc(C)nc43)c2n1	10µM*	nt	nt	10µM*
CCCCN1CC[C@H]2C=CC[C@@H](C(=O)NC3CCCCC3)[C@H]2C1=O	i	nt	nt	-18.5%
CCOC(=O)c1cc2c(=O)n3ccccc3nc2n(Cc2ccco2)c1=NC(=O)c1cc(C)cc(C)c1	?	nt	5.4%	10µM*
Nc1cccc(Nc2nc(OC(C(F)(F)F)C(F)(F)F)nc(OC(C(F)(F)F)C(F)(F)F)n2)c1	-33.2%[1.46 µM]	5.9%	-7.2%	28.2µM*
c1cncc(OC2CCN(Cc3ccc4c(c3)CN(Cc3nc5ccccc5s3)CCO4)CC2)c1	-8.5%	nt	nt	7.8%
N=c1nc2n(cc1F)C1OC(CO)C(O)C1O2 (stereo unspecified)	5.62µM*	nt	nt	?
C(=C\c1ccnc2ccccc12)/c1ccccc1	-22.7%	nt	nt	-19.0%
CCOC(=O)N1CCC(c2cc(=O)n3[nH]c(C)c(-c4ccc(F)cc4)c3n2)CC1	?	25.1µM*	?	?
CCn1c2ccccc2c2cc(NC(=O)COC(=O)Cc3cn4ccsc4n3)ccc21	nt	-15.8%	-9.7%	10µM*
CN(C)S(=O)(=O)c1ccc(C(=O)Nc2nnc(-c3cccs3)o2)cc1	nt	-16.5%	-7.3%	nt
CC(C)C(=O)N1CCN(c2ccc(NC(=O)c3ccc([N+](=O)[O-])o3)cc2)CC1	10µM*	-12.9%	-7.8%	11.2µM*
CN(C)c1nc2cc3c(cc2cc1CN(CC1CCCO1)C(=O)c1cccc(F)c1)OCO3 (stereo unspecified)	-9.9%	nt	nt	3.4%
C#CCOCCOCCOCCNc1nc(N2CCN(C(=O)CCCCCCCCCCNC(=O)Cn3cc(C[C@@H](C)O)nn3)CC2)nc(N2CCN(C(=O)CCCCCCCCCCNC(=O)[C@@H]([C@H](C)O)n3cc(C)nn3)CC2)n1	-26.1%	255.5%	?	?
CSc1ccc(/C=C2\C=Cc3cc([N+](=O)[O-])ccc32)cc1	-12.9%	nt	nt	-10.6%
O=[N+]([O-])c1ccc(N2CCNCC2)cc1NCc1ccco1	-0.2%	17.8µM*	-10.5%	-10.6%
